According to paper PMC7862700, “An all-to-all approach to the identification of sequence-specific readers for epigenetic DNA modifications on cytosine”:

Legend:
Test in all cases: DAPPL (digital affinity profiling via proximity ligation, sequencing); 10 mM Tris-HCl pH 7.5, 50 mM NaCl, 1 mM DTT, 4% glycerol, room temperature, 30 min; GST-TFs on glutathione beads, 16-mer random dsDNA library, 0.1% formaldehyde crosslink after washing; high values mean tight binding
[1] = target: T1, FEV (Homo sapiens, UniProt Q99581 1-238); conditions: protein: recombinant; tags: N-terminal GST; dsDNA, one strand shown
T1 sequence: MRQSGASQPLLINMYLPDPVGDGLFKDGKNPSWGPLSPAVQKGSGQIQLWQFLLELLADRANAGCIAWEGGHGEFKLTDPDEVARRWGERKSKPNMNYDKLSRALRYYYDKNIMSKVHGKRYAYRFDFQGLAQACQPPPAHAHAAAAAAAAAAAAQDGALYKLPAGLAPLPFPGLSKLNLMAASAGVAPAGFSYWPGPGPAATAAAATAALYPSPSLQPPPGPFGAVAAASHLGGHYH
Outline: (§1)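 The binding signal reported is, for every hexamer, its read frequency for a factor over its read frequency for the tag-only sample. Reads came from pools of yeast-expressed, GST-fused human transcription factors on glutathione beads, barcoded with DNA and mixed with that sample, which were incubated with 200 nmole of a random double-stranded 16-mer DNA library in Tris/NaCl/DTT/glycerol buffer at room temperature for 30 min. After washing, the pools were crosslinked with 0.1% formaldehyde, proximity-ligated with BsaI/T4 ligase for 1 h at 37 °C, PCR-amplified and sequenced on an Illumina NextSeq500.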

[2] = target: ETV5 (Homo sapiens, UniProt P41161 1-510); conditions: protein: recombinant; tags: N-terminal GST; dsDNA, one strand shown
Outline: as §1

[3] = target: HSF1 (Homo sapiens, UniProt Q00613 1-529); conditions: protein: recombinant; tags: N-terminal GST; chain copies: 3; dsDNA, one strand shown
Outline: as §1

[4] = target: T2, SPIC (Homo sapiens, UniProt Q8N5J4 1-248); conditions: protein: recombinant; tags: N-terminal GST; dsDNA, one strand shown
T2 sequence: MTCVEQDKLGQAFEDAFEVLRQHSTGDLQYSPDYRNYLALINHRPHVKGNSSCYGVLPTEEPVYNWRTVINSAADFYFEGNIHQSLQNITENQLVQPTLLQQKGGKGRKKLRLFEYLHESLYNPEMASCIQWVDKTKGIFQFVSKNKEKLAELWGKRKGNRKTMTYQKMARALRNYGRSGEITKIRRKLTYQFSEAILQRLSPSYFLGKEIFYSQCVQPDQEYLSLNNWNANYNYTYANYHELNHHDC
Outline: as §1

[5] = target: ELF4 (Homo sapiens, UniProt Q99607 1-663); conditions: protein: recombinant; tags: N-terminal GST; dsDNA, one strand shown
Outline: as §1

[6] = target: T3, ELK4 (Homo sapiens, UniProt P28324-2 1-405); conditions: protein: recombinant; tags: N-terminal GST; dsDNA, one strand shown
T3 sequence: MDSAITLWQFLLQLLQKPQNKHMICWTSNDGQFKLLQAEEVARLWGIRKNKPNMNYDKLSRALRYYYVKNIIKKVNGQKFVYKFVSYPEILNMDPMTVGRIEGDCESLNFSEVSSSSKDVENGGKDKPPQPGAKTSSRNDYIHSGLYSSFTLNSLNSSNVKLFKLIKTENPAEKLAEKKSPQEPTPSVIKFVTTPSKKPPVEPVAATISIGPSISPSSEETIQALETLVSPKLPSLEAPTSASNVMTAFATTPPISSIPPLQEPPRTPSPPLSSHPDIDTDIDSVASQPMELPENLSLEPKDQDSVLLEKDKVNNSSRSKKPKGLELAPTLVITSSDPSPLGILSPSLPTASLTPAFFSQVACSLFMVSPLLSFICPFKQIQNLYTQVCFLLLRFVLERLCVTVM
Outline: as §1

[7] = target: T4, ETV2 (Homo sapiens, UniProt O00321 1-342); conditions: protein: recombinant; tags: N-terminal GST; dsDNA, one strand shown
T4 sequence: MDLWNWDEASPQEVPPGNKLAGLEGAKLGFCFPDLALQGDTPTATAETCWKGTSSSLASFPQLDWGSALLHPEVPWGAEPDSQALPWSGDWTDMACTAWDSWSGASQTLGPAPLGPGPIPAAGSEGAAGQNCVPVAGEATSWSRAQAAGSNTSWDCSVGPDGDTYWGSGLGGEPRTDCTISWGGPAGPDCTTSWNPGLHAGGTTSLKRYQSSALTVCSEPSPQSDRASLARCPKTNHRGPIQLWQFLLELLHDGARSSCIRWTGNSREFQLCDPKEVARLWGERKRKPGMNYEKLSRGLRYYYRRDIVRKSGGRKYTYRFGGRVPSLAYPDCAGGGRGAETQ
Outline: as §1

[8] = target: T5, ELF3 (Homo sapiens, UniProt P78545 1-371); conditions: protein: recombinant; tags: N-terminal GST; dsDNA, one strand shown
T5 sequence: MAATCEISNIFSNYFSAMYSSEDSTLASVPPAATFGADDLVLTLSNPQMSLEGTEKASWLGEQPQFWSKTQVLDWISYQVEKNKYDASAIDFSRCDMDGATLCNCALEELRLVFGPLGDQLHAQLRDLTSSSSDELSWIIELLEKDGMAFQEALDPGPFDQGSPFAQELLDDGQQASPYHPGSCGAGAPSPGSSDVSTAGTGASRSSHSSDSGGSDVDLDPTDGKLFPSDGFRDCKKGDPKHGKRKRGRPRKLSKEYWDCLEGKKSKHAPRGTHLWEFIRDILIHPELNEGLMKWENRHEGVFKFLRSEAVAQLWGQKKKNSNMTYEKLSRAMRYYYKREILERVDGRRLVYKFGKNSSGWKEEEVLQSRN
Outline: as §1

[9] = target: CRX (Homo sapiens, UniProt O43186 1-299); conditions: protein: recombinant; tags: N-terminal GST; dsDNA, one strand shown
Outline: as §1

[10] = target: ETV1 (Homo sapiens, UniProt P50549 1-477); conditions: protein: recombinant; tags: N-terminal GST; dsDNA, one strand shown
Outline: as §1

[11] = target: T6, ERF (Homo sapiens, UniProt P50548 1-548); conditions: protein: recombinant; tags: N-terminal GST; dsDNA, one strand shown
T6 sequence: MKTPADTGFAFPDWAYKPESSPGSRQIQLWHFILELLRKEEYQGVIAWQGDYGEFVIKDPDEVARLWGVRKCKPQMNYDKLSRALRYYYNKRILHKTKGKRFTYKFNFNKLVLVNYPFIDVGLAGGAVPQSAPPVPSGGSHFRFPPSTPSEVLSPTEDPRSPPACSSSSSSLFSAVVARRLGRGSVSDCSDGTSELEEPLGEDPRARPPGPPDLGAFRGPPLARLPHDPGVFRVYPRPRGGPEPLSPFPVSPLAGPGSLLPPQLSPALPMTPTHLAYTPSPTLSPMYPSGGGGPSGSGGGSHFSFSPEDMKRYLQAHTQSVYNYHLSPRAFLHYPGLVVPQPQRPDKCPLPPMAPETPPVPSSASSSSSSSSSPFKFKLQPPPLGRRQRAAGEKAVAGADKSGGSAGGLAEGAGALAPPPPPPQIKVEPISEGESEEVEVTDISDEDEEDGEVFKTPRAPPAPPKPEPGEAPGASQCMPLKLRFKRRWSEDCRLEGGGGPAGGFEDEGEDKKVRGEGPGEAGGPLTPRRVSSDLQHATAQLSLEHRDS
Outline: as §1

[12] = target: T7, ETV3L (Homo sapiens, UniProt Q6ZN32 1-361); conditions: protein: recombinant; tags: N-terminal GST; dsDNA, one strand shown
T7 sequence: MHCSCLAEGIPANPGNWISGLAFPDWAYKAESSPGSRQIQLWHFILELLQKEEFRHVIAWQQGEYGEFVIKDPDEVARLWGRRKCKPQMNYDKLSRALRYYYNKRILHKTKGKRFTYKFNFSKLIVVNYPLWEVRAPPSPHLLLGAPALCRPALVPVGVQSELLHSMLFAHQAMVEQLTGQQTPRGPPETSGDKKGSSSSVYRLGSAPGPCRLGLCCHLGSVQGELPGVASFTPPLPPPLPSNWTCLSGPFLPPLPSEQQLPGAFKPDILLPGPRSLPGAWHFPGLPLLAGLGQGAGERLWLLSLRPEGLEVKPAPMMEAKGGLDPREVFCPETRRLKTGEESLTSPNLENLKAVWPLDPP
Outline: as §1

[13] = target: T8, ETS2 (Homo sapiens, UniProt P15036 1-469); conditions: protein: recombinant; tags: N-terminal GST; dsDNA, one strand shown
T8 sequence: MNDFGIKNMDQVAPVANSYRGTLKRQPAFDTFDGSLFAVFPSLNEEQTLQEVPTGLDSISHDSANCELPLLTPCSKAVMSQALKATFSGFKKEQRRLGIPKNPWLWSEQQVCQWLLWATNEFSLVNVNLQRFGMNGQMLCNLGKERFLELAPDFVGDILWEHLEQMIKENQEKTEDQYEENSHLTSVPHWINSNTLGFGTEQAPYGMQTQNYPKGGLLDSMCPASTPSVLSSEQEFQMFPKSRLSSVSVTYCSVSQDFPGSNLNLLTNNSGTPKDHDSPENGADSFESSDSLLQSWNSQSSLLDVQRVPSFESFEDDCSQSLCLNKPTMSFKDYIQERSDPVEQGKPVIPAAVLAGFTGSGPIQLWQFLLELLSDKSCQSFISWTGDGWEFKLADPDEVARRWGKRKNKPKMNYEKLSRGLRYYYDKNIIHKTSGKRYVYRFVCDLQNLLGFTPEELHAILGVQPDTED
Outline: as §1

[14] = target: T9, SPDEF (Homo sapiens, UniProt O95238 1-335); conditions: protein: recombinant; tags: N-terminal GST; dsDNA, one strand shown
T9 sequence: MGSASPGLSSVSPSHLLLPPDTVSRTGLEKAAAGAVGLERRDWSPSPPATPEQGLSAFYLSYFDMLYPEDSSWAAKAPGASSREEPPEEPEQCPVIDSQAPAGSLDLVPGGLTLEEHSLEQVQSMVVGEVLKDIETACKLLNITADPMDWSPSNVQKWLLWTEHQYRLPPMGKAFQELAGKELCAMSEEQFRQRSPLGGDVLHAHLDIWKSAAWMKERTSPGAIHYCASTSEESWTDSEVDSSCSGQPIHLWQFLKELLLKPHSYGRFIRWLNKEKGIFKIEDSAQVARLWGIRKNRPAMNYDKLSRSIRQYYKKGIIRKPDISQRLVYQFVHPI
Outline: as §1

[15] = target: T10, ETV7 (Homo sapiens, UniProt Q9Y603 1-341); conditions: protein: recombinant; tags: N-terminal GST; dsDNA, one strand shown
T10 sequence: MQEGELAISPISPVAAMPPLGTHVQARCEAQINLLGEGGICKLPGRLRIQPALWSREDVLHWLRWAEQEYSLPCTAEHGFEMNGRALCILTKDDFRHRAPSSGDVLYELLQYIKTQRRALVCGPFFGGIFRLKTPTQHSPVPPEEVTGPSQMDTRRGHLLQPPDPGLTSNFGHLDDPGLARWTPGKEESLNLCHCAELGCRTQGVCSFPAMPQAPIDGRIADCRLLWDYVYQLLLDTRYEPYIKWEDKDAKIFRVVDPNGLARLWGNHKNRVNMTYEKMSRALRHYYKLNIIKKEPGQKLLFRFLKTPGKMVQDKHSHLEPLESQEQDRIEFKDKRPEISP
Outline: as §1

[16] = target: T11, ELF5 (Homo sapiens, UniProt Q9UKW6-2 1-255); conditions: protein: recombinant; tags: N-terminal GST; dsDNA, one strand shown
T11 sequence: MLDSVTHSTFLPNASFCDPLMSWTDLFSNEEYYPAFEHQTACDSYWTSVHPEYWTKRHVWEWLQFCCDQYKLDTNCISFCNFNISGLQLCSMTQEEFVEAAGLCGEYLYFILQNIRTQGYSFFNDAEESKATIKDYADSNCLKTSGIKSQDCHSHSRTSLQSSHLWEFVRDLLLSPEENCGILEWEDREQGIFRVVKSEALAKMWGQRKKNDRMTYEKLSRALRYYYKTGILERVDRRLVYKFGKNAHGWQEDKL
Outline: as §1

[17] = target: T12, ETV3 (Homo sapiens, UniProt P41162-2 1-143); conditions: protein: recombinant; tags: N-terminal GST; dsDNA, one strand shown
T12 sequence: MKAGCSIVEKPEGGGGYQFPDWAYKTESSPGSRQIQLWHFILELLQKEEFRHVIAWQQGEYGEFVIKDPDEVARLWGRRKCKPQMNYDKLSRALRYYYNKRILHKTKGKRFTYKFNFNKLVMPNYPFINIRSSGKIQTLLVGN
Outline: as §1

[18] = target: ETV6 (Homo sapiens, UniProt P41212 1-452); conditions: protein: recombinant; tags: N-terminal GST; dsDNA, one strand shown
Outline: as §1

Sequence of CRX (O43186 whole entry): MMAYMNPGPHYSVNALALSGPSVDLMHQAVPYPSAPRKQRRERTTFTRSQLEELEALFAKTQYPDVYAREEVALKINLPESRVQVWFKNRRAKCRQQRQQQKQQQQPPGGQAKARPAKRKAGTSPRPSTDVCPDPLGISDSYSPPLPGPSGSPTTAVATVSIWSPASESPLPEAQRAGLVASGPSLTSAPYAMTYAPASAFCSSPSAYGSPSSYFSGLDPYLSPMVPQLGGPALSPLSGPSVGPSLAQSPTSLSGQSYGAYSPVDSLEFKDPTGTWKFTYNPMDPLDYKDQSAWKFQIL
Sequence of ETV6 (P41212 whole entry): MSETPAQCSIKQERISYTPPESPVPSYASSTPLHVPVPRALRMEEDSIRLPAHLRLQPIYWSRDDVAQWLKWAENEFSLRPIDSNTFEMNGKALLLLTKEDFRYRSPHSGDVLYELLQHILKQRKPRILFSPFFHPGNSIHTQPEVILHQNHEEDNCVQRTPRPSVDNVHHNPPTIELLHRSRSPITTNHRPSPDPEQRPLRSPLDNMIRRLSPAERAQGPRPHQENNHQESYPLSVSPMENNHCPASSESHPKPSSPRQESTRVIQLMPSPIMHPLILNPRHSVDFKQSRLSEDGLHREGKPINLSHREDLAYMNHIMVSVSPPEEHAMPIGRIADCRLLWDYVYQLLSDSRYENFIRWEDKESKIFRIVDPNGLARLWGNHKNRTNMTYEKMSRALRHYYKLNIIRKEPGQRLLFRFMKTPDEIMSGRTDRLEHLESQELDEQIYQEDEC
Sequence of ELF4 (Q99607 whole entry): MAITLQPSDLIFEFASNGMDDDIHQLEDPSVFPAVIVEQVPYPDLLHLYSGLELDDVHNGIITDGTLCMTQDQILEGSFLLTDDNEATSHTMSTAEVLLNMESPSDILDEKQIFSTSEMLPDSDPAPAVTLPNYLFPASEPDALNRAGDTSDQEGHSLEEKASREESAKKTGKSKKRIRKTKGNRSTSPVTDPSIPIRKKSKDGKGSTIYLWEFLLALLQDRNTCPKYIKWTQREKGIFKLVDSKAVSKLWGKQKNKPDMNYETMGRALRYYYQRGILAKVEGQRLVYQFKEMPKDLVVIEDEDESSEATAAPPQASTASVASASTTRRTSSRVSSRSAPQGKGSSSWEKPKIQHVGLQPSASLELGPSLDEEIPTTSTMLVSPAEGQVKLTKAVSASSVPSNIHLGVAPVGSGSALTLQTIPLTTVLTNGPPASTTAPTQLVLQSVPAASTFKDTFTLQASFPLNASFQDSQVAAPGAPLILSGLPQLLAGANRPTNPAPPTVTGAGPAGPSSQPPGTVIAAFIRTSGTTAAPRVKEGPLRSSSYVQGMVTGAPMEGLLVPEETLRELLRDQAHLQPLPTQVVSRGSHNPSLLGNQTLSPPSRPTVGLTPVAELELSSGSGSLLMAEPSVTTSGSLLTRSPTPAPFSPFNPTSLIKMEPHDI
Sequence of HSF1 (Q00613 whole entry): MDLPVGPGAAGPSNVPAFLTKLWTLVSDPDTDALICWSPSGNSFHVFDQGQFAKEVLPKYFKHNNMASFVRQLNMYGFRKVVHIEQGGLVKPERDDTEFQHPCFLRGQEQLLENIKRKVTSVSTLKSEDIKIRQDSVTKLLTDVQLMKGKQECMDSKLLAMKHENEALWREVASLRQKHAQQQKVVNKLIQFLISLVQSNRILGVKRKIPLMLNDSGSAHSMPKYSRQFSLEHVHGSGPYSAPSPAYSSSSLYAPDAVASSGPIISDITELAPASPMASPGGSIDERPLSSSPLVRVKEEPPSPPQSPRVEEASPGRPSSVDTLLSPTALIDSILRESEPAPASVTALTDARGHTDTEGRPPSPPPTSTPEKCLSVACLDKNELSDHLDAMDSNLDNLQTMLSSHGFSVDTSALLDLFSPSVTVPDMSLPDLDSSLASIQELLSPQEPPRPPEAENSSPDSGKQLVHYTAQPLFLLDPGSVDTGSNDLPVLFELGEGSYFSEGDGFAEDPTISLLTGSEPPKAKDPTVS
Sequence of ETV1 (P50549 whole entry): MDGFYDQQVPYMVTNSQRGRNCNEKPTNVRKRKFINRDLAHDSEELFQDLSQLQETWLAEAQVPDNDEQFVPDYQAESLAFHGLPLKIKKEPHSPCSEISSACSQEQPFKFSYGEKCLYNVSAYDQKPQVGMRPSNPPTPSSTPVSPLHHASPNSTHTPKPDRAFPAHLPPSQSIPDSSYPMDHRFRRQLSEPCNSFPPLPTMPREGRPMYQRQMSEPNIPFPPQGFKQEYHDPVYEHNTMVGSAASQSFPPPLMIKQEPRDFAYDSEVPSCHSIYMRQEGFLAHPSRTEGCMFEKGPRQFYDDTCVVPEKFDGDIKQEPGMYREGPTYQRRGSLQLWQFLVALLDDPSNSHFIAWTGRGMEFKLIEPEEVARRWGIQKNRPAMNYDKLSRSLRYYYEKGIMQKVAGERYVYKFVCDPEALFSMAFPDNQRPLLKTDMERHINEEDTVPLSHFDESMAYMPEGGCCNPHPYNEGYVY
Sequence of ETV5 (P41161 whole entry): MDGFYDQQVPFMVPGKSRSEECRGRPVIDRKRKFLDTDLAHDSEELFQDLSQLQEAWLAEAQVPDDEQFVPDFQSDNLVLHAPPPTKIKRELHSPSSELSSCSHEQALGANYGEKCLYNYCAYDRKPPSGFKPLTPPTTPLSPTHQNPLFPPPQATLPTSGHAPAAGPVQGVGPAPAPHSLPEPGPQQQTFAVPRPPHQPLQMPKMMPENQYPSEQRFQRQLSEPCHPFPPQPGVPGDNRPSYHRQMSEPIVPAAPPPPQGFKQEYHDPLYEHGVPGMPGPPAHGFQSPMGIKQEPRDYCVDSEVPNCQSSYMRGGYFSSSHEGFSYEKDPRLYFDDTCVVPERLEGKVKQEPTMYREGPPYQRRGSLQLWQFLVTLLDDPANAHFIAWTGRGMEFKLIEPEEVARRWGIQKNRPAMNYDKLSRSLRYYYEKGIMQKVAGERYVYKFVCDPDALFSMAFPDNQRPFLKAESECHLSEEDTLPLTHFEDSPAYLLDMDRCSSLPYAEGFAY

Sequence: CAAAAA
- binding signal [1]: 1.2 fold enrichment (6-mer frequency, TF over GST control)
- binding signal [2]: 1.15 fold enrichment (6-mer frequency, TF over GST control)
- binding signal [3]: 1.08 fold enrichment (6-mer frequency, TF over GST control)
- binding signal [4]: 1.01 fold enrichment (6-mer frequency, TF over GST control)
- binding signal [5]: 1.18 fold enrichment (6-mer frequency, TF over GST control)
- binding signal [6]: 1.13 fold enrichment (6-mer frequency, TF over GST control)
- binding signal [7]: 1.17 fold enrichment (6-mer frequency, TF over GST control)
- binding signal [8]: 1.12 fold enrichment (6-mer frequency, TF over GST control)
- binding signal [9]: 1.02 fold enrichment (6-mer frequency, TF over GST control)
- binding signal [10]: 1.22 fold enrichment (6-mer frequency, TF over GST control)
- binding signal [11]: 1.15 fold enrichment (6-mer frequency, TF over GST control)
- binding signal [12]: 1.15 fold enrichment (6-mer frequency, TF over GST control)
- binding signal [13]: 1.12 fold enrichment (6-mer frequency, TF over GST control)
- binding signal [14]: 1.07 fold enrichment (6-mer frequency, TF over GST control)
- binding signal [15]: 1.1 fold enrichment (6-mer frequency, TF over GST control)
- binding signal [16]: 1.07 fold enrichment (6-mer frequency, TF over GST control)
- binding signal [17]: 1.12 fold enrichment (6-mer frequency, TF over GST control)
- binding signal [18]: 1.12 fold enrichment (6-mer frequency, TF over GST control)
